The values that follow come from PubChem BioAssay (NCI).

About 83,000 compounds went through this panel and 20% of them were active in at least one assay; those are over-represented in the sample as a whole.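 Testing used 96-well plates and a 48-hour single-concentration exposure. Example: -40 means 40% of the starting cells died.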 Unmarked numbers belong to inactive results. Active and inactive are the calls of the source. The calls were made as follows: active = growth percent below 10; inactive = the rest.

Some test systems named below: EKVX NSCLC; SN12C renal; UO-31 renal; TK-10 renal; ACHN renal; CAKI-1 renal; A498 renal; CCRF-CEM leukemia; MOLT-4 leukemia; RPMI-8226 leukemia; OVCAR-8 ovarian; OVCAR-5 ovarian; OVCAR-4 ovarian; SK-OV-3 ovarian; IGROV1 ovarian; OVCAR-3 ovarian; HS 578T breast; NCI/ADR-RES ovarian; SR leukemia.
Common to all, as to test: NCI-60 one-dose screen, 48 h (100 = growth as untreated, 0 = no growth, -100 = all killed)
Holding throughout (conditions): 10 µM unless noted

Turning to `c1csc(-c2c3ccc(=[N+]4CCCCC4)cc-3oc3cc(N4CCCCC4)ccc23)c1`, the growth in the assay on EKVX NSCLC is -51.8% (active); with SN12C renal, -65.1% (active); in the assay with UO-31 renal, -82.3% (active); in the assay with TK-10 renal, -92.5% (active); with ACHN renal, -94.4% (active); in the assay with CAKI-1 renal it was -70.3% (active). Besides, the growth is -96.4% (active) in the assay on A498 renal; -19.7% (active) in the assay with CCRF-CEM leukemia; -28.7% (active) with MOLT-4 leukemia; -39.1% (active) in the assay on RPMI-8226 leukemia; -33.5% (active) in the assay on OVCAR-8 ovarian; -83.1% (active) in the assay with OVCAR-5 ovarian. The growth in the assay on OVCAR-4 ovarian is -54.3% (active); in the assay with SK-OV-3 ovarian, -89% (active); with IGROV1 ovarian, -67.1% (active); with OVCAR-3 ovarian it was -96.9% (active); with HS 578T breast, -20.7% (active); in the assay on NCI/ADR-RES ovarian it was -38.9% (active).
With `C=C1C(=O)O[C@H]2[C@H]1CC/C(COC(=O)C(=O)c1c[nH]c3ccccc13)=C\CC[C@@]1(C)O[C@@H]21`, the growth in the assay with EKVX NSCLC was 48.2%; in the assay with SN12C renal it was -46.7% (active); in the assay on UO-31 renal, -93.3% (active); in the assay on TK-10 renal it was -32.3% (active); in the assay with ACHN renal it was -36% (active); in the assay on CAKI-1 renal, -33.8% (active). The growth was -17.9% (active) with A498 renal; -24.6% (active) in the assay on MOLT-4 leukemia; -29.8% (active) with RPMI-8226 leukemia; -6.78% (active) in the assay with OVCAR-8 ovarian; -5.59% (active) in the assay with OVCAR-5 ovarian; 17.9% in the assay with OVCAR-4 ovarian. For the same compound, the growth was 85.1% in the assay with SK-OV-3 ovarian; -69.8% (active) in the assay on IGROV1 ovarian; -82.2% (active) in the assay on OVCAR-3 ovarian; 10.7% in the assay with HS 578T breast; 17.9% with NCI/ADR-RES ovarian.
With `O=C(/C=C/c1cccc(O)c1)c1cccc(-n2cc(-c3ccc4ccccc4c3)[nH]c2=O)c1`, the growth was 11.2% with EKVX NSCLC; 5.36% (active) in the assay on SN12C renal; 35.5% in the assay on UO-31 renal; -5.34% (active) in the assay on TK-10 renal; -40.7% (active) with ACHN renal; -1.58% (active) in the assay on CAKI-1 renal. For the same compound, the growth is 91.9% in the assay on A498 renal; 1.72% (active) in the assay on CCRF-CEM leukemia; -1.37% (active) in the assay on MOLT-4 leukemia; 13.5% in the assay with OVCAR-8 ovarian; -42.6% (active) in the assay with OVCAR-5 ovarian; -76.2% (active) in the assay with OVCAR-4 ovarian. In addition, the growth in the assay with SK-OV-3 ovarian is 19.6%; with IGROV1 ovarian it was 85.7%; in the assay with OVCAR-3 ovarian, -73.2% (active); in the assay on HS 578T breast, -11% (active); with NCI/ADR-RES ovarian it was -39.3% (active).
Turning to `COc1ccc(-c2nc3ccc4[nH]ncc4c3c3c2CCCC3)cc1B(O)O`, the growth in the assay on EKVX NSCLC is 17.7%; in the assay with SN12C renal it was 52%; in the assay with TK-10 renal it was 49.5%; in the assay on ACHN renal, 20.9%; with CAKI-1 renal, -1.55% (active); in the assay on A498 renal, 8.27% (active). Moreover, the growth was 46.8% in the assay with CCRF-CEM leukemia; 48.8% in the assay with MOLT-4 leukemia; 47.6% in the assay on RPMI-8226 leukemia; 56.4% in the assay on OVCAR-8 ovarian; 90.5% with OVCAR-5 ovarian; 74.8% in the assay on OVCAR-4 ovarian. Further, the growth in the assay on SK-OV-3 ovarian was 14.4%; in the assay on IGROV1 ovarian, 35.6%; in the assay with OVCAR-3 ovarian it was 94.8%; in the assay on HS 578T breast, 0.224% (active); in the assay with NCI/ADR-RES ovarian, 71.2%.
In the case of `Cc1ccc(C(=O)CSc2nc(-c3ccc(Br)cc3)c(C#N)c(=O)[nH]2)cc1`, the growth in the assay on EKVX NSCLC is 106%; with SN12C renal, 99.5%; in the assay on TK-10 renal it was 103%; in the assay on ACHN renal, 110%; in the assay with CAKI-1 renal, 87.2%; with A498 renal, 65.1%. The growth with CCRF-CEM leukemia was 105%; in the assay with RPMI-8226 leukemia, 101%; with OVCAR-8 ovarian, 88.8%; with OVCAR-5 ovarian, 105%; with OVCAR-4 ovarian, 85.9%; in the assay with SK-OV-3 ovarian it was 104%. Further, the growth in the assay with IGROV1 ovarian was 99.3%; with OVCAR-3 ovarian it was 99.7%; with HS 578T breast, 93%; with NCI/ADR-RES ovarian it was 97.5%.
For the compound `COC(=O)[C@]12CC[C@@H](C)[C@H](C)[C@@H]1C1=CC[C@@H]3[C@@]4(C)C(C=O)=C[C@@](C)(COC(C)=O)[C@@H]4[C@H](O)C[C@@]3(C)[C@]1(C)CC2`, the growth in the assay with EKVX NSCLC is 20%; with SN12C renal it was -19.3% (active); in the assay with UO-31 renal, -26.2% (active); in the assay on TK-10 renal, -8.86% (active); with ACHN renal it was -54.3% (active); in the assay with CAKI-1 renal, 1.42% (active). For the same compound, the growth in the assay on A498 renal was 28.3%; with CCRF-CEM leukemia, 1.74% (active); in the assay with SR leukemia, -26.2% (active); in the assay with RPMI-8226 leukemia it was -17% (active); in the assay with OVCAR-8 ovarian, -0.958% (active); in the assay with OVCAR-5 ovarian, -28.3% (active). Besides, the growth was 9.81% (active) in the assay with OVCAR-4 ovarian; 6.14% (active) in the assay with SK-OV-3 ovarian; 2.81% (active) in the assay with IGROV1 ovarian; -85.7% (active) with OVCAR-3 ovarian; -18.3% (active) in the assay on HS 578T breast; 2.88% (active) in the assay with NCI/ADR-RES ovarian.
Turning to `COc1cccc(-c2nn(-c3ccccc3)cc2-c2ccnc(NCCNC(=O)Nc3ccc(Cl)c(Cl)c3)c2)c1`, the growth with EKVX NSCLC was 46.3%; with SN12C renal it was 11.5%; with UO-31 renal, -13.1% (active); in the assay with TK-10 renal it was 40.2%; in the assay with ACHN renal it was 14.6%; with CAKI-1 renal, 24.5%. The growth was -9.43% (active) with A498 renal; 8.1% (active) in the assay with CCRF-CEM leukemia; -26.4% (active) in the assay on SR leukemia; 11.9% in the assay with RPMI-8226 leukemia; 7.05% (active) with OVCAR-8 ovarian; 41.7% in the assay with OVCAR-5 ovarian. For the same compound, the growth in the assay on OVCAR-4 ovarian is 36.4%; with SK-OV-3 ovarian, 9.85% (active); in the assay on IGROV1 ovarian it was 44%; with OVCAR-3 ovarian it was -6.87% (active); in the assay with HS 578T breast, -22.1% (active); in the assay with NCI/ADR-RES ovarian it was -22.2% (active).
For `NC(=S)N/N=C/Cc1ccccc1`, the growth was 89.1% in the assay with EKVX NSCLC; 102% in the assay on SN12C renal; 64.4% in the assay on UO-31 renal; 107% in the assay with TK-10 renal; 102% in the assay on ACHN renal; 116% in the assay with CAKI-1 renal. In addition, the growth is 99.8% with A498 renal; 69.9% with CCRF-CEM leukemia; 78.7% in the assay with MOLT-4 leukemia; 88.3% with RPMI-8226 leukemia; 84.3% with OVCAR-8 ovarian; 120% in the assay with OVCAR-5 ovarian. Also, the growth in the assay with OVCAR-4 ovarian is 65.5%; in the assay with SK-OV-3 ovarian, 111%; in the assay on IGROV1 ovarian, 79%; in the assay on OVCAR-3 ovarian, 109%; with HS 578T breast, 103%; in the assay on NCI/ADR-RES ovarian, 83.7%.
On to `Cc1ccc(C(=NN=C(N)N)c2ccc(C)cc2)cc1`, for which the growth in the assay with EKVX NSCLC is 52.4%; in the assay on SN12C renal it was 22.6%; with UO-31 renal it was 21%; with TK-10 renal, 12.9%; in the assay with ACHN renal it was 23.8%; in the assay with CAKI-1 renal it was 27.1%. In addition, the growth in the assay on A498 renal was 17.1%; in the assay with CCRF-CEM leukemia it was 14.7%; in the assay on MOLT-4 leukemia, 5.74% (active); with RPMI-8226 leukemia, 1.96% (active); in the assay on OVCAR-8 ovarian, 6.75% (active); in the assay on OVCAR-5 ovarian, 30.8%. Besides, the growth in the assay with OVCAR-4 ovarian is 31.2%; with SK-OV-3 ovarian, -10.8% (active); in the assay with IGROV1 ovarian, 5.38% (active); with OVCAR-3 ovarian it was -34.8% (active); in the assay on HS 578T breast, 32.4%; in the assay with NCI/ADR-RES ovarian, 6.63% (active).
